# An excerpt weighted towards active compounds, which were near 4.7% of everything screened.
# TRHR ag: qHTS for Small Molecule Agonists and Allosteric Enhancers of Human TRH Receptor: Primary Screen for Agonists; Thyrotropin-releasing hormone receptor (Homo sapiens), P34981; TRHR cells, calcium flux fluo-8, FDSS agonist mode; activation, % at 2 µM; hit rate 0.18% among 360,000; AID 493084, 2011; also: 0% is about no effect
#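 Fluo-8-loaded TRHR cells; 10 s baseline, compound added, kinetic Ca2+ fluorescence read 1/s, agonist mode.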
# D1 antag: Antagonist of Human D 1 Dopamine Receptor: qHTS | D(1A) dopamine receptor (Homo sapiens), P21728 | HEK293 TREx D1 cells, calcium flux, dopamine EC80; hits give low values | activity change, negative = inhibition, % at 10 µM | hit rate 3.2% among 360,000 | AID 504652, 2011; in the data active = activity change below about -30%; also: % is scaled to controls: 0 for no effect and ±100 for the full control effect
# Target sequence (P21728 whole entry, looked up): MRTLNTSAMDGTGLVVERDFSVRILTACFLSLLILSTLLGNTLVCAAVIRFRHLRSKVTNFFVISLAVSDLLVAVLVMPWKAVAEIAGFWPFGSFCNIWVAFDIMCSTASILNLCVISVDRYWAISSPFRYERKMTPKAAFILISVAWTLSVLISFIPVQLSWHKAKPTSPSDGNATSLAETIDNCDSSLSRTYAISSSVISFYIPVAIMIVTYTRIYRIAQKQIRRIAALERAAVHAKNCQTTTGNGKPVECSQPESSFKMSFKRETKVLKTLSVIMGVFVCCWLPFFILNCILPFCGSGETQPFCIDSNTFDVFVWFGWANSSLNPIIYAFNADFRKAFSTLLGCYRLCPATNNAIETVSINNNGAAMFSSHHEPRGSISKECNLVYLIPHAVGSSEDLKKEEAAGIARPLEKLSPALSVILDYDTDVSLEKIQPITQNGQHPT
#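 Tetracycline-induced HEK293 T-REx cells with force-coupled D1 receptor were loaded with a no-wash calcium dye. Compound was added after a 10 s baseline and read kinetically for 180 s; EC80 dopamine was then added and calcium flux followed another 180 s.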
# D1 potentiator: Potentiators of Human D1 Dopamine Receptor: qHTS; hit rate 0.036% among 360,000; AID 504651, 2011; potentiation, % at 10 µM; HEK293 TREx D1 cells, calcium flux, dopamine EC20 potentiation; in the data active = potentiation above about 30%; also: 0% is about no effect
# D1 agonist: Allosteric Agonists of the Human D1 Dopamine Receptor: qHTS | D(1A) dopamine receptor (Homo sapiens), P21728 | HEK293 T-REx D1 cells, calcium flux, agonist mode | activation, % at 2 µM | hit rate 1% among 360,000 | AID 504660, 2011; also: 0% is about no effect
#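 Agonism was scored from calcium flux recorded over 180 s (1 read/s) after pintool compound addition, following a 10-cycle baseline. Cells were inducible force-coupled HEK293 TREx D1, plated overnight at 30 C and loaded with no-wash calcium dye.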
# TRHR PAM: qHTS for Small Molecule Agonists and Allosteric Enhancers of Human TRH Receptor: Primary Screen for Enhancers; enhancement, % at 2 µM; TRHR cells, fluo-8 calcium fluorescence, EC20 TRH enhancement; hit rate 0.66% among 360,000; Thyrotropin-releasing hormone receptor (Homo sapiens), P34981; in the data active = enhancement above about 30%; also: 0% is about no effect
#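 Enhancer read-out: after compound pinning and an initial kinetic agonist-mode read, an EC20 of TRH (10 nM final) was injected and fluo-8 calcium signal (Ex 480/Em 530) followed at 1 s/cycle for 100 cycles in TRHR-expressing cells.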
# * = called active by the depositor; ! = not confirmed by another sample. Rule as the data show it, unless noted: active = activation above about 30%; inactive = the rest.
SMILES,TRHR ag,D1 antag,D1 potentiator,D1 agonist,TRHR PAM
COc1cccc(C(=O)NC2CCN(CC(=O)Nc3c(C)cc(C)cc3C)CC2)c1,-0.8,-12.7,-6.3,-0.1,-2.3
CCCCCNC(=O)c1cc(S(=O)(=O)N2CCCCC2)ccc1F,-0.5,-62.1*,-2.0,2.0,-4.6
COc1cccc(C(=O)NC2CC3CCC(C2)N3Cc2ccccc2)c1 (stereo not drawn),0.2,-49.0*,0.1,7.4,-3.1
CCn1cnnc1SCC(=O)NCC1COc2ccccc2O1 (stereo not drawn),0.4,4.8,0.8,1.8,8.2
CCOc1ccc(CCNC(=O)c2nn(C)c3c2CSc2ccc(C)cc2-3)cc1OCC,0.5,-11.7,-0.3,2.5,1.3
O=C(NC1CC2CCC(C1)N2Cc1ccco1)c1ccccc1 (stereo not drawn),-0.1,-39.7*,-25.3,1.5,7.3
O=C(Nc1cccc(F)c1)C1CCN(c2nnnn2-c2ccccc2)CC1,0.1,-30.4*,-4.5,3.1,-9.1
CN1C(=O)/C(=C/C=C2/CCCN2C)N(C)C1=S,-1.8,-10.7,2.7,5.4,-0.2
O=C(CN1CCN(C2CCCCC2)CC1)c1ccc2cc[nH]c2c1,0.2,-36.0*,4.2,1.5,-1.7
CCc1ccc(S(=O)(=O)c2c[nH]c3cc(OC)c(OC)cc3c2=O)cc1,0.1,-42.9*,-3.8,-0.6,5.3
COc1ccc(CC(=O)NC(C)CCc2ccccc2)cc1OC (stereo not drawn),-0.6,13.0,0.6,11.0,-6.0
CCOc1ccc(-c2cn3c(n2)sc2cc(C(=O)NCCc4ccc(OC)c(OC)c4)ccc23)cc1,0.5,3.8,-7.8,2.4,-4.1
Cc1onc(-c2ccccc2)c1C(=O)N1CCC(CO)(Cc2ccccc2)CC1,0.7,23.4,0.2,5.6,-1.6
CCOc1ccc(CN2CCN(C(=O)c3cccc4ccccc34)CC2)cc1,-0.3,-19.4,-2.9,0.5,-6.4
CCCC(=O)Nc1ccc(C(=O)/C=C/c2ccc(SC)cc2)cc1,0.0,-47.7*,-13.4,16.5,6.9
COc1cccc(CN(C)C(=O)c2ccc(Oc3ccccc3)cc2)c1OC,-2.1,2.0,-7.3,32.3*,-4.1
COc1ccc(NC(=O)Cn2c(=O)cnc3ccccc32)cc1S(=O)(=O)N1CCCCC1,-0.8,-47.6*,-4.0,-2.4,7.5
O=C(c1ccccc1)N(Cc1ccccc1)Cc1ccccc1,0.6,-12.7,-9.4,1.1,-6.6
CC(Nc1nc(N2CCNCC2)nc2ccccc12)c1ccccc1 (stereo not drawn),0.5,-54.1*,-10.9,2.5,-6.3
COc1ccc(OC)c(C2=C/C(=C/c3ccccn3)C(=O)O2)c1,-0.3,-55.8*,-9.7,188.8*,7.6
CCCNC(=O)CSc1ccc(S(=O)(=O)N2CCCC2)cn1,0.2,-34.2*,1.8,-0.3,6.1
O=[N+]([O-])c1ccc(CNc2ccc(Cl)cc2)s1,0.2,-37.3*,-9.1,5.1,-1.6
CCOC(=O)c1nnn(CC(=O)NC(=O)Nc2ccc(F)cc2)c1C(=O)OCC,-1.3,-8.6,-2.2,42.3*!,-18.6
CCN1CCN(c2ncc3c(n2)CCN(CC(C)C)C3)CC1,1.3,-9.5,0.8,2.7,-3.2
CCCNC(=O)Cn1c(=O)/c(=C\c2ccc(-c3ccc([N+](=O)[O-])cc3)o2)s/c1=C\C(=O)C(C)(C)C,98.0*,-83.4*,-7.0,283.4*,-20.9
SMILES,TRHR ag,D1 antag,D1 potentiator,D1 agonist,TRHR PAM
COc1cc2c(cc1OC)C1Cc3ccc(OC)c(OC)c3CN1CC2 (stereo not drawn),-0.1,-74.3*,-14.0,0.1,1.2
CN(C)c1ccc(/C=C/c2ccc3ccccc3n2)cc1,38.2*,-5.3,1.9,138.7*,15.9
Cc1ccc(C(NC(=O)N2CCOCC2)=C(Cl)Cl)cc1F,-2.6,-37.3*,-2.0,-0.6,1.8
Cn1ccc2cc(-c3ccc4ncnc(NCc5cccc(F)c5)c4c3)ccc21,0.1,6.5,7.3,2.2,6.9
COc1ccccc1NC(=O)c1ccc(NC2=NC3CS(=O)(=O)CC3S2)cc1 (stereo not drawn),-0.1,-34.8*,-13.3,1.8,1.8
CSc1cccc(NC(=O)CC2Oc3ccccc3NC2=O)c1 (stereo not drawn),0.7,2.7,-2.9,1.0,-1.3
O=C(Cc1csc(-c2ccc(Cl)cc2)n1)Nc1cccc(S(=O)(=O)NC2=NCCC2)c1,-0.2,-16.5,-3.3,-0.6,-0.4
CC(=O)c1cccc(NC(=O)c2ccc(-n3c(C)nnc3C)cc2)c1,0.4,16.6,0.2,0.3,1.0
COc1cccc(C(=O)Nc2cccc3ccccc23)c1OC,-0.4,-35.3*,3.6,2.4,5.5
CCOC(=O)c1cnc2c(C)c(Cl)ccc2c1Nc1ccc(S(=O)(=O)Nc2ncccn2)cc1,-0.5,-39.0*,-4.5,3.0,-0.5
CCOc1cccc2sc(NC(=O)c3ccc(S(=O)(=O)N4CCc5ccccc54)cc3)nc12,0.4,24.3,-2.5,3.0,6.1
O=[N+]([O-])c1ccc(-n2nnnc2-c2ccccc2)cc1,0.0,-7.1,1.4,-3.6,35.6*
Cc1ccccc1-n1c(=O)c2ccccc2n(CC(=O)NCc2ccco2)c1=O,1.3,-7.8,-3.0,2.0,3.9
O=C(O)CCN1CCOCC1,0.5,-67.2*,-2.4,1.1,2.1
COc1ccc(C)cc1NC(=O)c1cc2c(s1)-c1ccccc1SC2,1.1,-32.4*,0.0,2.0,5.6
Cc1ccc(C(=O)OCc2cc3ccccc3[nH]c2=O)cc1,-0.2,6.1,3.4,0.5,37.7*
O=C(COC(=O)c1ccccc1SCC(=O)N1CCCC1)Nc1ccccc1,-0.9,-24.8,-2.1,9.2,2.0
O=C(CCCN1CC=C(n2c(=O)[nH]c3ccccc32)CC1)c1ccc(F)cc1,-0.5,-70.8*,-3.0,7.1,5.3
CCCCCCCC[n+]1cccc(C(=O)N(CC)CC)c1,-0.8,10.2,1.6,1.3,2.4
O=C1N/C(=N\S(=O)(=O)c2ccccc2)S/C1=C\c1cc([N+](=O)[O-])ccc1O,113.7*,7.0,-2.6,167.6*,39.6*
